Source: PubChem BioAssay (NCI)
This is part of a sample that, as a whole, favours compounds with a hit. Of some 83,000 tested, about 20% had one in any assay.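 The test compound was applied at a single concentration to cells in 96-well plates for 48 hours, and percent growth was recorded.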 A number with no mark means an inactive call. Active and inactive are the calls of the source. Rule for the calls: active = growth percent below 10; inactive = the rest.

Key:
Test in all cases: NCI-60 one-dose screen, 48 h (100 = growth as untreated, 0 = no growth, -100 = all killed)
Conditions in all cases: 10 µM unless noted
NCI-H23 lung = system: NCI-H23 lung
NCI-H226 lung = system: NCI-H226 lung
NCI-H322M lung = system: NCI-H322M lung
HOP-62 NSCLC = system: HOP-62 NSCLC
NCI-H460 lung = system: NCI-H460 lung
HOP-92 NSCLC = system: HOP-92 NSCLC
NCI-H522 lung = system: NCI-H522 lung
A549/ATCC NSCLC = system: A549/ATCC NSCLC
786-0 renal = system: 786-0 renal
COLO 205 colon = system: COLO 205 colon
DU-145 prostate = system: DU-145 prostate
K-562 leukemia = system: K-562 leukemia
MALME-3M melanoma = system: MALME-3M melanoma
MDA-MB-231 breast = system: MDA-MB-231 breast
RXF 393 renal = system: RXF 393 renal
SF-268 CNS = system: SF-268 CNS
SF-295 CNS = system: SF-295 CNS
SF-539 CNS = system: SF-539 CNS
UACC-257 melanoma = system: UACC-257 melanoma
M14 melanoma = system: M14 melanoma

Row | SMILES | growth (NCI-H23 lung) | growth (NCI-H226 lung) | growth (NCI-H322M lung) | growth (HOP-62 NSCLC) | growth (NCI-H460 lung) | growth (HOP-92 NSCLC) | growth (NCI-H522 lung) | growth (A549/ATCC NSCLC) | growth (786-0 renal) | growth (COLO 205 colon) | growth (DU-145 prostate) | growth (K-562 leukemia) | growth (MALME-3M melanoma) | growth (MDA-MB-231 breast) | growth (RXF 393 renal) | growth (SF-268 CNS) | growth (SF-295 CNS) | growth (SF-539 CNS) | growth (UACC-257 melanoma) | growth (M14 melanoma)
1 | Cn1ccnc1C(=O)C(=O)Nc1ccc(CC(=O)Nc2ccccc2)cc1 | 104% | 96.4% | 102% | 107% | 102% | 103% | 99.5% | 108% | 104% | 109% | 104% | 111% | 101% | 109% | 102% | 96.7% | 106% | 99.4% | 110% | 104%
2 | COc1ccc2cc(C(=O)c3coc4ccc(O)cc34)ccc2c1 | 96% | 104% | 95.8% | 94.9% | 105% | 95.4% | 72.9% | 92.8% | 94.1% | 101% | 99.6% | 81.6% | 92.1% | 95% | 115% | 90.1% | 105% | 93.7% | 103% | 108%
3 | OCc1cccc(-c2ccc3ncc(-c4nc(NC5CC5)ncc4F)n3c2)c1 | -16.3% (active) | 2.19% (active) | -6.44% (active) | 2.21% (active) | -4.33% (active) | -13.9% (active) | -13.9% (active) | -8.48% (active) | 6.46% (active) | -39.7% (active) | 2.04% (active) | 4.91% (active) | -69% (active) | -15.6% (active) | -44.3% (active) | -24.5% (active) | 4.24% (active) | -61.2% (active) | -29.9% (active) | -39.4% (active)
4 | CCn1cc(C(=O)N/N=C/c2cccs2)c(=O)c2cc(F)c(N3CCNC(C)C3)c(F)c21 (stereo not given) | 89.8% | 76% | 84.1% | 72.4% | 23.6% | 53.8% | 71.1% | 44% | 67.8% | -41.7% (active) | 48.3% | -39% (active) | -36.7% (active) | 41% | 16.2% | 79.1% | 85.3% | 84.2% | 108% | 49.4%
5 | Nc1nc(=S)c2ncn(C3OC(COP(=O)(O)O)C(O)C3O)c2[nH]1 (stereo not given) | 14.5% | 32.8% | 53.2% | 20.1% | 8.01% (active) | 33.4% | -3.01% (active) | 32.9% | 22.9% | 24.7% | 22.6% | 13.7% | 39.7% | 38.7% | 13.9% | 28.2% | 19.9% | 26.2% | 36.7% | 14.6%
6 | COC(=O)CNC(=O)[C@H](Cc1ccccc1)NCc1ccncc1 | 101% | 109% | 101% | 97.3% | 108% | 103% | 84.5% | 85.6% | 105% | 109% | 105% | 89.1% | 95.7% | 105% | 112% | 107% | 99% | 102% | 84.4% | 105%
7 | N#Cc1cccc(F)c1 | 106% | 109% | 115% | 110% | 118% | 113% | 102% | 109% | 101% | 114% | 125% | 94.4% | 110% | 101% | 114% | 110% | 109% | 88.9% | 110% | 102%
8 | N#Cc1c(-c2ccc(Cl)cc2)nc(SCC(=O)NC2=NN=C(c3ccccc3)CS2)[nH]c1=O | 76.3% | 106% | 89.7% | 68.9% | 110% | 58.2% | 66.4% | 90.6% | 93% | 80.7% | 105% | 42.4% | 75% | 78.1% | 84.5% | 91.4% | 107% | 91.4% | 84% | 72.3%
